Reference: PubChem BioAssay (NCI)
About 83,000 compounds went through this panel and 20% of them were active in at least one assay; those are over-represented in the sample as a whole.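 Growth was measured after 48 h exposure to one concentration of compound in 96-well plates. Values under 10 count as active.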 Values without a mark were called inactive.

Test system: MDA-MB-468 breast
Test: NCI-60 one-dose screen, 48 h (100 = growth as untreated, 0 = no growth, -100 = all killed)
Details: 10 µM unless noted

Structure (SMILES) | growth [%]
CCCCCCC(C)c1ccccc1O (stereo unspecified) (tested in a mixture with another compound) | 124
CN1CCN(Cc2ccc(NC(=O)c3cncc(C#Cc4cnc5cccnn45)c3)cc2C(F)(F)F)CC1 | 37.8
C/C(=N\NC(=O)CSc1nc2ccccc2c(=O)n1CCc1ccc(S(N)(=O)=O)cc1)c1ccccn1 | 25.3
NS(=O)(=O)c1ccc(CCn2c(SCC(=O)c3ccc(Cl)cc3)nc3ccccc3c2=O)cc1 | 105
C/C=C(/C)C(=O)O[C@@H]1CC(C)(C)CC2C34OC(=O)[C@@]21CC[C@@]3(C)[C@]1(C)CCC2C(C)(C)C(=O)CC[C@]2(C)C1C[C@@H]4Cl (stereo partly specified) | 80.5
O=c1oc2ccc(-c3ccc(F)cc3F)cc2c(=O)n1-c1ccc(Br)cc1F | 47.3
